High-throughput results: PubChem, several laboratories
eIF4H FP inh: inhibitors of RNA binding by human eIF4H. Q15056. eIF4H fluorescence polarization binding assay. inhibition, % at 35 µM. 290,000 tested, 0.94% active. AID 2012;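 further: calls also rest on retests at 20 µM and on dose response follow-up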
MLLE-PAM2 inh: inhibitors of microRNA-mediated deadenylation, human PABP1 MLLE binding; P11940; 360,000 tested, 0.36% active; GST-MLLE / FITC-PAM2 fluorescence polarization; inhibition, % at 20 µM; in the data active means inhibition above about 35%, passing the limit was not always enough
UBC9 SUMO inh: SUMOylation inhibition; AID 2006; 290,000 tested, 0.36% active; P63279; HTRF SUMOylation assay, SAE1/SAE2 + UBC9, in vitro; inhibition, % at 35 µM; in the data active means inhibition above about 50%, passing the limit was not always enough
Target sequence (P63279 whole entry, looked up): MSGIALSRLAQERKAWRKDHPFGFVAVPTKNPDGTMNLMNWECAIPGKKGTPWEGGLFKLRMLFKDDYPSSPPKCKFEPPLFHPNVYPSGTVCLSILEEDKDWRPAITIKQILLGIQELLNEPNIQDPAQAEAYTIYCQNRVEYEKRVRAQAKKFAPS
ALR inh: human ALR oxidase inhibition via reduced H2O2; P55789; purified ALR, DTT oxidation, H2O2 HRP-luminol luminescence; inhibition, % (test concentration not listed); 290,000 tested, 3.8% active; AID 485317;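 active means mean replicate inhibition above about 79%, with every replicate also reaching it, limit read from the data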
Target sequence (P55789 whole entry, looked up): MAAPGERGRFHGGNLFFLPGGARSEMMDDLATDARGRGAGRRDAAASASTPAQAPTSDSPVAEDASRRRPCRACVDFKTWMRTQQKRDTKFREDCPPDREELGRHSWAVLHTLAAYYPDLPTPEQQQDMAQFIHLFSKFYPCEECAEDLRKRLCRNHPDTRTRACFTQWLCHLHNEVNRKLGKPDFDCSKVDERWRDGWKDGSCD
Efflux pump inh: inhibitors of Candida antifungal efflux pumps expressed in yeast; S. cerevisiae Candida pump triplex, Nile Red efflux; inhibition, % at 10 µM; 330,000 tested, 0.44% active; AID 485275;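 active means plate passing quality check with inhibition over a set limit, or well fluorescence over plate mean plus 4 SD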;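 further: Nile Red retained in pooled yeast measured as flow cytometry median fluorescence; higher means more Nile Red kept so more efflux inhibition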
PABP polyA inh: blocks human PABP binding to poly(A) RNA; fluorescence polarization; P11940; 290,000 tested, 1% active; inhibition, % at 35 µM;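 further: calls also rest on retests at 20 µM and on dose response follow-up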
Large screens that a line does not name were inactive. Sampled rows, rich in hits. Any-hit rate of the full collection: about 4.7%. Unless noted, how the calls were made is not given here.

Cc1cc2oc(=O)cc(-c3cc4ccccc4o3)c2cc1O	none (no result: eIF4H FP inh, UBC9 SUMO inh, ALR inh, PABP polyA inh)
CC(/C=C1\SC(=S)N(NS(=O)(=O)c2ccccc2)C1=O)=C\c1ccccc1	ALR inh 98
COc1ccc(S(=O)(=O)N2CCN(C(=O)C3CC3)CC2)cc1Br	none (no result: eIF4H FP inh, UBC9 SUMO inh, ALR inh, PABP polyA inh)
O=C(N/C(=C\c1ccco1)C(=O)N1CCCC1CO)c1ccccc1 (configuration not stated)	MLLE-PAM2 inh 34 (no result: ALR inh)
Nc1ccc(-c2nc3ccc(N)cc3o2)cc1	UBC9 SUMO inh inconclusive, ALR inh 100
Cc1cc(C)nc(NS(=O)(=O)c2ccc(NC(=O)CSc3nc(-c4ccccc4)c(C#N)c(=O)[nH]3)cc2)n1	ALR inh 99
Cn1cc(Br)c(C(=O)NC2CCCCCC2)n1	eIF4H FP inh 80.0
COCCNC(=O)c1cccc2c(-c3ccnn3C)coc12	none (no result: eIF4H FP inh, UBC9 SUMO inh, ALR inh, Efflux pump inh, PABP polyA inh)
Cn1nc(-c2ccc(N3CCN(CCO)CC3)c([N+](=O)[O-])c2)c2ccccc2c1=O	none
Cc1ccc(-c2nc(COC(=O)C3=NN(c4ccccc4)C(=O)CC3)cs2)cc1	ALR inh 99 (no result: eIF4H FP inh, UBC9 SUMO inh, PABP polyA inh)
CCOc1ccc(NC(=O)CSc2nnc(C3CC3)n2N)cc1	ALR inh 98
COc1ccc(NC2CCCN(C(=O)c3ccccc3C(F)(F)F)C2)cc1 (configuration not stated)	ALR inh 99.1
O=C(CN1CCN(S(=O)(=O)c2ccc(Cl)cc2)CC1)N1CCCC1	none (no result: eIF4H FP inh, UBC9 SUMO inh, ALR inh, Efflux pump inh, PABP polyA inh)
CC(/C=C/c1ccco1)=N/NC(=O)c1ccc(C)nc1	none
CC1(C(=O)NS(=O)(=O)c2ccc(F)cc2F)CCN1C(=O)C1CCCCC1 (configuration not stated)	none (no result: eIF4H FP inh, UBC9 SUMO inh, ALR inh, Efflux pump inh, PABP polyA inh)
COc1ccc(-n2nc(C(=O)N3CCC(N4CCCCC4)CC3)c3c4ccccc4n(C)c3c2=O)cc1	none
Nc1ccc(O)cc1C(=O)OCC(=O)c1ccc(C2CCCCC2)cc1	eIF4H FP inh 93, PABP polyA inh active
Cc1ccc(CNCC(=O)Nc2ccc(N3CCOCC3)cc2)cc1	ALR inh 98.7
O=C(O)c1ccc(CN2C(=O)c3ccc(C(=O)O)cc3C2=O)cc1	none
CN(C)c1ccc(N/C=C/C(=O)C(C)(C)C)cc1	ALR inh 99.4
O=C1CSC(c2cccnc2)N1c1ccc(F)cc1 (configuration not stated)	ALR inh 99.1
COc1ccc(NC(=O)COc2ccccc2Cc2ccccc2)cc1S(=O)(=O)N1CCOCC1	none (no result: eIF4H FP inh, UBC9 SUMO inh, ALR inh, Efflux pump inh, PABP polyA inh)
CC(=O)c1cccc(Nc2ccc(C#N)cc2)c1	none (no result: eIF4H FP inh, UBC9 SUMO inh, ALR inh, Efflux pump inh, PABP polyA inh)
COc1cccc(C(NC(C)=O)c2nc(-c3cccc(F)c3)cs2)c1 (configuration not stated)	none (no result: eIF4H FP inh, UBC9 SUMO inh, ALR inh, Efflux pump inh, PABP polyA inh)
N#C/C(=C\c1cccc(OCC(=O)O)c1)c1nc2ccccc2[nH]1	ALR inh 97.9
Nc1nc(Nc2ccccc2)nc(NCc2ccccc2)c1[N+](=O)[O-]	ALR inh 86.1
COc1cc(/C=N/NC(=O)c2cccc(S(=O)(=O)N3CCCC3)c2)cc(OC)c1O	ALR inh 99 (no result: eIF4H FP inh, UBC9 SUMO inh, PABP polyA inh)
O=C(Nc1cccnc1)c1ccc([N+](=O)[O-])s1	none (no result: eIF4H FP inh, UBC9 SUMO inh, PABP polyA inh)
CCCn1c2ccccc2c2nnc(SCCN3CCOCC3)nc21	ALR inh 96.4
COc1cccc(/C=c2\sc3nc(-c4cccs4)nn3c2=O)c1OC	none
COCCn1nnnc1C(CC(C)C)N1CCN(c2ccccc2)CC1 (configuration not stated)	ALR inh 93
O=[N+]([O-])c1ccccc1OCCCOc1cccc2cccnc12	none
CC(C)(C)n1nnnc1C(c1ccncc1)N1CCN(c2ccc(O)cc2)CC1 (configuration not stated)	ALR inh 98
COc1ccc(C(=O)CCC(=O)N2CCN(c3ccc(C)cc3)C(C)C2)cc1 (configuration not stated)	ALR inh 99.0
c1ccc(Cc2nn3c(-c4ccncc4)nnc3s2)cc1	MLLE-PAM2 inh 38
COc1ccc(-n2ccnc(SCC(=O)NCc3ccc(C)cc3)c2=O)cc1Cl	ALR inh 97.9 (no result: eIF4H FP inh, UBC9 SUMO inh, PABP polyA inh)
CCN(CCS(=O)(=O)c1ccc(Br)cc1)Cc1nc2ccccc2c(=O)[nH]1	none (no result: eIF4H FP inh, UBC9 SUMO inh, PABP polyA inh)
CC(C)(C)OC(=O)NCC(=O)N1CCC(C(=O)O)CC1	none
COC(=O)c1ccc(NCCC(=O)O)cc1	none
O=C(O)c1ccc(N/N=C/c2ccc(-c3ccccc3)cc2)cc1	none (no result: ALR inh, Efflux pump inh)
Cc1cc(C(=O)CSc2nnnn2-c2ccc(O)cc2)c(C)n1C	ALR inh 89
O=S(=O)(c1cccs1)n1cnc2ccccc21	ALR inh 97.1
CN(C(=O)CCN1C(=O)C(C)(C)Nc2ccccc21)c1ccccc1	none
Oc1cccc(Nc2nc(N3CCOCC3)nc(N3CCOCC3)n2)c1	ALR inh 83.7
CCc1nnc(NC(=O)CCC(=O)N2CCC(Cc3ccccc3)CC2)s1	none
Cc1cc(C)c(C(=O)NC2CC(C)(C)Cc3c2cnn3-c2ccccc2)o1 (configuration not stated)	ALR inh 87
CC1=NN(c2ccccc2)C(=O)/C1=C/c1ccc(-c2ccc(C)c(C(=O)O)c2)o1	none (no result: eIF4H FP inh, MLLE-PAM2 inh, UBC9 SUMO inh, PABP polyA inh)
Nc1nc(-c2ccc(-n3nncc3-c3ccco3)cc2)cs1	none (no result: MLLE-PAM2 inh)
COc1ccc(CCNC(=O)Nc2cc(F)c(F)cc2Cl)cc1OC	none
O=C(CSc1nnc(-c2ccco2)o1)Nc1c(F)cccc1F	none (no result: eIF4H FP inh, UBC9 SUMO inh, ALR inh, PABP polyA inh)
C=CCNC(=O)c1onc(CSc2ccccc2C)c1C(=O)O	none
O=C(O)/C=C/c1ccc([N+](=O)[O-])o1	none
O=C(Nc1nccs1)c1cc(-c2ccco2)nc2ccccc12	PABP polyA inh active (no result: UBC9 SUMO inh, ALR inh)
Cc1ccccc1OCC(=O)Nn1c(COc2ccccc2)nc2ccccc2c1=O	none
Cc1cc(O)ccc1Nc1nc(-c2sc(N)nc2C)cs1	ALR inh 85.3
CC(=O)c1ccc(NC(=O)c2ccc3nc(-c4ccco4)c(-c4ccco4)nc3c2)cc1	eIF4H FP inh 103, UBC9 SUMO inh 92, PABP polyA inh 84
COc1ccc(NC(=O)CSc2nc3ccsc3c(=O)n2Cc2ccccn2)c(OC)c1	ALR inh 95.8
COc1cc(/C=C2/SC(=S)N(Cc3ccccc3)C2=O)ccc1O	none
C[C@@H](C(=O)Nc1ccc2ccccc2c1)[C@H]1C[C@]1(C)[C@H](NS(=O)(=O)c1ccccc1)c1ccccc1	none (no result: MLLE-PAM2 inh)
COc1cnc(-c2ccccn2)nc1Oc1cccc(Cl)c1	ALR inh 95
CCN(CC)CCCn1c2c(c(SCC(=O)Nc3ccc(C)c(F)c3)nc1=O)CCC2	ALR inh 97 (no result: eIF4H FP inh, UBC9 SUMO inh, PABP polyA inh)
CCOC(=O)C1=C(C)NC(=O)NC1c1ccco1 (configuration not stated)	none
CC1(c2cccc(Br)c2)NC(=O)NC1=O (configuration not stated)	none
Cc1ccc2cc(CCNC(=O)c3ccco3)c(=O)[nH]c2c1C	eIF4H FP inh inconclusive, PABP polyA inh 124.0
CC(C)CC(O)(CC(C)C)C(=O)NNc1ccccc1	ALR inh 98.9
O=C(NC(=S)NCc1cccnc1)c1cc2ccccc2o1	none
